Source: the supplement of paper PMC11732987, “Enantioselective OTUD7B fragment discovery through chemoproteomics screening and high-throughput optimisation” (Communications Chemistry, 2025)

Tests used:
Test in all cases: log2 ratio of Biotin-Ahx-Ub-VS probe labelling (fragment/DMSO); higher = less target engagement (more negative = stronger competition), active = hit call of the paper (q ≤ 0.05, log2 ratio ≤ -1)
Conditions in all cases: compound concentration: 200 uM; treatment time: 3 h
USP42 = target: T1, USP42 (UniProt Q9H9J4)
T1 sequence (whole entry): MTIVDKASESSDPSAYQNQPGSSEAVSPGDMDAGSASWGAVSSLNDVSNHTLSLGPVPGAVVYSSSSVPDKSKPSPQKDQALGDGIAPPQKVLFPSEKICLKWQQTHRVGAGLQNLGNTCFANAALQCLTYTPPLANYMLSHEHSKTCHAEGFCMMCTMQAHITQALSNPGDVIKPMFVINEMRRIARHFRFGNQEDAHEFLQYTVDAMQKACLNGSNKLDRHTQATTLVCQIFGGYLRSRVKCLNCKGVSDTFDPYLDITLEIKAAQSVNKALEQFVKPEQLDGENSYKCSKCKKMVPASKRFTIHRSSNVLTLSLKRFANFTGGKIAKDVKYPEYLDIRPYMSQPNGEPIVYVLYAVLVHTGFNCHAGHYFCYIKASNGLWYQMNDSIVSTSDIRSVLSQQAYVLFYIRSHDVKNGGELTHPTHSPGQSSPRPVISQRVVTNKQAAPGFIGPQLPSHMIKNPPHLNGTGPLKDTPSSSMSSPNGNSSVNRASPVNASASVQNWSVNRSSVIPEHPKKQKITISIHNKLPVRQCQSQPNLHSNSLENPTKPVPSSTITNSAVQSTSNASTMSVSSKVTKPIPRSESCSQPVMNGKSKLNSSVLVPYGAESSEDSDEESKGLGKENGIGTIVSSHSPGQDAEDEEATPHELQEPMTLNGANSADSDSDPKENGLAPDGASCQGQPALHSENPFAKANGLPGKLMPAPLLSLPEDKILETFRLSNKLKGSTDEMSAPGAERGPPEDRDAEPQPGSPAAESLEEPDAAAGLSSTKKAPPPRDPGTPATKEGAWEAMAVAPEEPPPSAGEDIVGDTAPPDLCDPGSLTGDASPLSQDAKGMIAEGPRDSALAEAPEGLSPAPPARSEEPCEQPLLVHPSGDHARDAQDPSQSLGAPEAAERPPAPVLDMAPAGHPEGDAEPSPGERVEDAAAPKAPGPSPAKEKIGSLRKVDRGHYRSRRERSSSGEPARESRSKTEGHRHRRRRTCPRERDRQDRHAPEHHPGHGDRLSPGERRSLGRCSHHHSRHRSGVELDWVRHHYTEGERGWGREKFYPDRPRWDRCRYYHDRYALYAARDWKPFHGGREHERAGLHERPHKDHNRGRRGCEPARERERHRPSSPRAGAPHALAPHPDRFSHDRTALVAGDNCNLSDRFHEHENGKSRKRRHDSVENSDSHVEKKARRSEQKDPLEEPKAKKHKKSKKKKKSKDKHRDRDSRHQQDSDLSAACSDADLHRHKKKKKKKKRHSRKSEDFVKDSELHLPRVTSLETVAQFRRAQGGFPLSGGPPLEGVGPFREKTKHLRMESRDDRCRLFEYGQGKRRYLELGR
In short: (§1)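 HEK293T lysate (495 µg per sample, in Tris/CHAPS/IGEPAL buffer with protease inhibitors) was treated in triplicate with fragment at 200 µM or with DMSO for 3 h. It was then treated with Biotin-Ahx-Ub-VS (0.5 µM final) for 1 h. Labelled DUBs were NeutrAvidin-enriched, digested with LysC and trypsin, and run by diaPASEF LC-MS/MS. Spectronaut label-free quantities were global-median-normalised. Values are average log2 ratios fragment/DMSO by unpaired t-test, using proteins with ≥2 unique peptides.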

USP46 = USP46 (UniProt P62068)
In short: as §1

USP47 = target: T2, USP47 (UniProt Q96K76)
T2 sequence (whole entry): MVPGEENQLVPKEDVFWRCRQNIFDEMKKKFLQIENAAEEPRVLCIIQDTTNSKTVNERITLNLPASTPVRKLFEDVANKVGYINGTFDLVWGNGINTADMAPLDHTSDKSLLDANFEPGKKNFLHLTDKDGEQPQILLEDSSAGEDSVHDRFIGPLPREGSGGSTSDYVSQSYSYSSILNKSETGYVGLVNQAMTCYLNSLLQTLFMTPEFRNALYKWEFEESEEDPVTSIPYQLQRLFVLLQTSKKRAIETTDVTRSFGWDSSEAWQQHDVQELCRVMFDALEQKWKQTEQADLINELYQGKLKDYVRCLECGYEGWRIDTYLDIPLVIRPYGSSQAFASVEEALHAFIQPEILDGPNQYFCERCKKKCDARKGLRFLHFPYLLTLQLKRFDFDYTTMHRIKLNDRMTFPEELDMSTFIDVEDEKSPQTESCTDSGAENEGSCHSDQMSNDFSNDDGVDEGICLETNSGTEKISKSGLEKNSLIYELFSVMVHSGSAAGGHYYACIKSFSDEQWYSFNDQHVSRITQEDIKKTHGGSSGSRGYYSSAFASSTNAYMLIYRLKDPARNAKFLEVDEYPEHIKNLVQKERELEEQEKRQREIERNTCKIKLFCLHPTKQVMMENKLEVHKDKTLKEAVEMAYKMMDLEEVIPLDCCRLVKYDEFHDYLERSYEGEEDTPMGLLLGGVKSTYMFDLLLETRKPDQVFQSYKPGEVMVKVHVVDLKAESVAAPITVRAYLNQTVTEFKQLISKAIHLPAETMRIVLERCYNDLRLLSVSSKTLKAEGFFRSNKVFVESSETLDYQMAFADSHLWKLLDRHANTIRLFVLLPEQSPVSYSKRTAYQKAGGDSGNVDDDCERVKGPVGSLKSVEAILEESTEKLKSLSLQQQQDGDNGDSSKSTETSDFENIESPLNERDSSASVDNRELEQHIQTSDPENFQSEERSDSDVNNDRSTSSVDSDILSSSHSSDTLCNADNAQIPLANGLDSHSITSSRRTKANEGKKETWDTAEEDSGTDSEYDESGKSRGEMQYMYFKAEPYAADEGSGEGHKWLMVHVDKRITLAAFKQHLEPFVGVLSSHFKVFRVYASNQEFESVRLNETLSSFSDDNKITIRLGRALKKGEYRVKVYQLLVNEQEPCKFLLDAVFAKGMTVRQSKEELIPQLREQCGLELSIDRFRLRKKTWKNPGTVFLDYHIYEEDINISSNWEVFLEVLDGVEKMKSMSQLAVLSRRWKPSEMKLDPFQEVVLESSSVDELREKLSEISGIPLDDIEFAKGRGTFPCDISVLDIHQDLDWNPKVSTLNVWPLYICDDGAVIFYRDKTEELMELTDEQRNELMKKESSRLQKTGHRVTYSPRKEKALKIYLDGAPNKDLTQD
In short: as §1

USP48 = target: T3, USP48 (UniProt Q86UV5)
T3 sequence (whole entry): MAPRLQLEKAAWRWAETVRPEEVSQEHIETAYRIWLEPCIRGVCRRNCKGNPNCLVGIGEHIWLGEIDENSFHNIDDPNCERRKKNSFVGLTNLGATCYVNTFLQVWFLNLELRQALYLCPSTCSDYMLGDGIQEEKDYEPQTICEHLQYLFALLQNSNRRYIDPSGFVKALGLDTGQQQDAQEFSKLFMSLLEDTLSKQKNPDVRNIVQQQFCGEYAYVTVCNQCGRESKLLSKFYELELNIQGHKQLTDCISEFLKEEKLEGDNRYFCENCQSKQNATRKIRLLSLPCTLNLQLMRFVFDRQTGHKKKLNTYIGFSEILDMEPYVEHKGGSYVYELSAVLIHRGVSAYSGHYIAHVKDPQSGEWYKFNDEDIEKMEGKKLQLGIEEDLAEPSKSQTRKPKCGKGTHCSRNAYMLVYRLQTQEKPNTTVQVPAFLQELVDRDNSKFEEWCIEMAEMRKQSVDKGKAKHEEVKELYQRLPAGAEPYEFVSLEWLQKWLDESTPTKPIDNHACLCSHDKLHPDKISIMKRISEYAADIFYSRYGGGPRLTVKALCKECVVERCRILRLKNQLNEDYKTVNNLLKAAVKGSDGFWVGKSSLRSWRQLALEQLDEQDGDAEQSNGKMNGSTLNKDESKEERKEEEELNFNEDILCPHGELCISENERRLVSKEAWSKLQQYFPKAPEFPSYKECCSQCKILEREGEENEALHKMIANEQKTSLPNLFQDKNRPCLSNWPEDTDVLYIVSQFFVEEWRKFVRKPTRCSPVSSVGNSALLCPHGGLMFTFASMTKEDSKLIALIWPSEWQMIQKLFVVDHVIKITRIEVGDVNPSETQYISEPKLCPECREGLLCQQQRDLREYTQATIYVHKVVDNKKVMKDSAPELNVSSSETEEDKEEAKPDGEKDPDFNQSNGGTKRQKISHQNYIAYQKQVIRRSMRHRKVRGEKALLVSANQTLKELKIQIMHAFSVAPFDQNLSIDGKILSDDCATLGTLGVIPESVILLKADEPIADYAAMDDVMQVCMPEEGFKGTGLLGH
In short: as §1

USP5 = target: T4, USP5 (UniProt P45974)
T4 sequence (whole entry): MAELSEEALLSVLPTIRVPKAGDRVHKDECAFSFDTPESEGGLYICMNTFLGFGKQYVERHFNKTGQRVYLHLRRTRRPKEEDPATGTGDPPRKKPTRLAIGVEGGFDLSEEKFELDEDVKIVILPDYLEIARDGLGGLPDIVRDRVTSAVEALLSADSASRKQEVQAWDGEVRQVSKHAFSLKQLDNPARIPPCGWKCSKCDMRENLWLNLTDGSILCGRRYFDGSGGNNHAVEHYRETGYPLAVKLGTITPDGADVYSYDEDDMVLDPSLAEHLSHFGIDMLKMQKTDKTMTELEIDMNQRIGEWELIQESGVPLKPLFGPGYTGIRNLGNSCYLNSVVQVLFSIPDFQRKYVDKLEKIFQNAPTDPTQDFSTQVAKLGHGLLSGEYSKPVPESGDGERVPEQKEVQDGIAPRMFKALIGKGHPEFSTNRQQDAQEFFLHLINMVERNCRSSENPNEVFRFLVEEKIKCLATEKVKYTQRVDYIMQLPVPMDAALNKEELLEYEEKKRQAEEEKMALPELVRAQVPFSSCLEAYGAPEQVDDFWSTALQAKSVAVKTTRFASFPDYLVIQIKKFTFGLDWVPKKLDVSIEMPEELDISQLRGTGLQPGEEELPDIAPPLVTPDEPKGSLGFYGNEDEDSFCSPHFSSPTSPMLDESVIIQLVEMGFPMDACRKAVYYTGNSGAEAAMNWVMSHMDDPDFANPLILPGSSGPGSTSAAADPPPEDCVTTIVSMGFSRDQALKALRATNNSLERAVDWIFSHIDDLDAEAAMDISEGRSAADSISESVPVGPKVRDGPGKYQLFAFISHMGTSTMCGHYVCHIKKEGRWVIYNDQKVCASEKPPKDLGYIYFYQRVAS
In short: as §1

USP54 = USP54 (UniProt Q70EL1)
In short: as §1

USP7 = USP7 (UniProt Q93009)
In short: as §1

USP8 = target: T5, USP8 (UniProt P40818)
T5 sequence (whole entry): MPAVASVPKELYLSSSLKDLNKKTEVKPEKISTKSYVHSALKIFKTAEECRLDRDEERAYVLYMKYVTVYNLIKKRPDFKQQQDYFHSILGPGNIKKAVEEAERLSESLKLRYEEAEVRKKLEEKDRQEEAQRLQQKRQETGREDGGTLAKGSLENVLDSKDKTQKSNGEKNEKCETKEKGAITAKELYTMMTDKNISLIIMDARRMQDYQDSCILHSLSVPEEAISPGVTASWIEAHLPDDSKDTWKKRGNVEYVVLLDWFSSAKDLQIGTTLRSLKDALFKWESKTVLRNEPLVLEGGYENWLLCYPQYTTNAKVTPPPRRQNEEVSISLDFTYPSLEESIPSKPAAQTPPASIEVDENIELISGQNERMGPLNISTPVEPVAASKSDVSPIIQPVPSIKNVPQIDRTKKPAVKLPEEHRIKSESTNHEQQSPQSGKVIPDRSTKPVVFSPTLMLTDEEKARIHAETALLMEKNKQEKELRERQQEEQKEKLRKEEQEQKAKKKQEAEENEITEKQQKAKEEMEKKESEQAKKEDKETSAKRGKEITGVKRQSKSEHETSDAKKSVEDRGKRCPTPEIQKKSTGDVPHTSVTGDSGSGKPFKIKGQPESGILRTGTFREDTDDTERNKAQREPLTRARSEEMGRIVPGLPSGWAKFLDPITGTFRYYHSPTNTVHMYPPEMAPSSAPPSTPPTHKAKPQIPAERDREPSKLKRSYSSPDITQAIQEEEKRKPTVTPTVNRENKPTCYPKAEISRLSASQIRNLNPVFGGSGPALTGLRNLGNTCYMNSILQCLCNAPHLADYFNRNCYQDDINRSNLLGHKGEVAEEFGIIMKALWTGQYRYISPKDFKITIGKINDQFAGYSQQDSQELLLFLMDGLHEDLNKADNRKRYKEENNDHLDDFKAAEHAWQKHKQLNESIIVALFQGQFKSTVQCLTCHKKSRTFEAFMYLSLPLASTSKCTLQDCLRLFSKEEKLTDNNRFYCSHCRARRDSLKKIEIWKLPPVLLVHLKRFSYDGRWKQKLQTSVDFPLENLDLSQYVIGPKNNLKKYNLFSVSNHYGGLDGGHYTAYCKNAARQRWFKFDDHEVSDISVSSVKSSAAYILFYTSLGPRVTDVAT
In short: as §1

Measured: log2 ratio of Biotin-Ahx-Ub-VS probe labelling

Chain of USP46 (P62068 whole entry): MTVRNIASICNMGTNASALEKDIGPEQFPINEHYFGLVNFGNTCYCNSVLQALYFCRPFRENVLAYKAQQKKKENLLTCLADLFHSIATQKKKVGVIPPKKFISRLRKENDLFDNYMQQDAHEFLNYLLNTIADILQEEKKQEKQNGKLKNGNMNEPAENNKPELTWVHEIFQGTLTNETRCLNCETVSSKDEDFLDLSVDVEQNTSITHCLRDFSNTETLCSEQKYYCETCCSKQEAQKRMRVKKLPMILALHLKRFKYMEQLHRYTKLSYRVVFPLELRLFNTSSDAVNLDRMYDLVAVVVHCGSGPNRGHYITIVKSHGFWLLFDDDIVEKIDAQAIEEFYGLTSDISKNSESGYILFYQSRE
Chain of USP54 (Q70EL1 whole entry): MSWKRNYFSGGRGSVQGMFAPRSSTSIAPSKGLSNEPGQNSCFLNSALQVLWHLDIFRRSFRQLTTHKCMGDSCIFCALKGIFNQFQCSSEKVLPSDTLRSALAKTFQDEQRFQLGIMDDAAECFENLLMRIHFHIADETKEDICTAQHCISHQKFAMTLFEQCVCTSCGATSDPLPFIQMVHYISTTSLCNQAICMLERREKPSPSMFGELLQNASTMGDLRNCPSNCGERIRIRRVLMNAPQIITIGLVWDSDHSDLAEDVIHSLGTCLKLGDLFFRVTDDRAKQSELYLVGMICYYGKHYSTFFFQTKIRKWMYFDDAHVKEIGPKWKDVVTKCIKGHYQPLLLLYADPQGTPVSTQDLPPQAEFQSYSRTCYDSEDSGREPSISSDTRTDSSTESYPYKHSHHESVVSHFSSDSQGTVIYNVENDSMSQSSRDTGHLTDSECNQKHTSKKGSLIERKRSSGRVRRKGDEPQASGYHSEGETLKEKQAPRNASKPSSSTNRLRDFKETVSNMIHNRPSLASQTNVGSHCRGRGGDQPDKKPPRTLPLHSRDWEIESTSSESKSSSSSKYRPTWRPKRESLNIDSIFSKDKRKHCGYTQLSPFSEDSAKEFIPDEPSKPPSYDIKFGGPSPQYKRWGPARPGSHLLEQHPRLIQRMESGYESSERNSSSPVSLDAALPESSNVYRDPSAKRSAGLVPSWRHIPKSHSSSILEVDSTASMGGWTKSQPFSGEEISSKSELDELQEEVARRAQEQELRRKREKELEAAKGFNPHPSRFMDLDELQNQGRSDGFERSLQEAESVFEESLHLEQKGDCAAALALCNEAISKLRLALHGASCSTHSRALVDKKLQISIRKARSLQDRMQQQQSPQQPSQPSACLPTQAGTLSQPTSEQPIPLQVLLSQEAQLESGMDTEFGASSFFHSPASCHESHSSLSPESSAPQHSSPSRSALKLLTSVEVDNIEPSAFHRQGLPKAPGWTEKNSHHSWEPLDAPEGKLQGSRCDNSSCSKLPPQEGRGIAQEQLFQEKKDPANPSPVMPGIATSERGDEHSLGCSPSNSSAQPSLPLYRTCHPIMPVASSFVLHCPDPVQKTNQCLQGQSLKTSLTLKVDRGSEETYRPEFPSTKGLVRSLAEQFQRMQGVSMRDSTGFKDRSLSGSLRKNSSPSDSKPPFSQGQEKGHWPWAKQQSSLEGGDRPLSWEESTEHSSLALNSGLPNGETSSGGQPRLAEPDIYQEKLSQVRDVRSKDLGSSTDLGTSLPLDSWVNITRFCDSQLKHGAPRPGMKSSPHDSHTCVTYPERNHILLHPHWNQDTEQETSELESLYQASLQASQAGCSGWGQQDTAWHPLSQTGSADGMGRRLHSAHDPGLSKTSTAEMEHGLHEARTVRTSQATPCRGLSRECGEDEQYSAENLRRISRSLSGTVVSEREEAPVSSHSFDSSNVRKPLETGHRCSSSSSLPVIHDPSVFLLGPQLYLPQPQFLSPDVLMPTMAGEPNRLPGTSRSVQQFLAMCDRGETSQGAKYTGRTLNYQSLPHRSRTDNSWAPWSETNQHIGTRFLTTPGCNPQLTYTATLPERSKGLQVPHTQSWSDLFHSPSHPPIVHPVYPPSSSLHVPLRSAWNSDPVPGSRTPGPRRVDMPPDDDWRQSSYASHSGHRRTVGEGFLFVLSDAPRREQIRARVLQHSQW
Chain of USP7 (Q93009 whole entry, looked up): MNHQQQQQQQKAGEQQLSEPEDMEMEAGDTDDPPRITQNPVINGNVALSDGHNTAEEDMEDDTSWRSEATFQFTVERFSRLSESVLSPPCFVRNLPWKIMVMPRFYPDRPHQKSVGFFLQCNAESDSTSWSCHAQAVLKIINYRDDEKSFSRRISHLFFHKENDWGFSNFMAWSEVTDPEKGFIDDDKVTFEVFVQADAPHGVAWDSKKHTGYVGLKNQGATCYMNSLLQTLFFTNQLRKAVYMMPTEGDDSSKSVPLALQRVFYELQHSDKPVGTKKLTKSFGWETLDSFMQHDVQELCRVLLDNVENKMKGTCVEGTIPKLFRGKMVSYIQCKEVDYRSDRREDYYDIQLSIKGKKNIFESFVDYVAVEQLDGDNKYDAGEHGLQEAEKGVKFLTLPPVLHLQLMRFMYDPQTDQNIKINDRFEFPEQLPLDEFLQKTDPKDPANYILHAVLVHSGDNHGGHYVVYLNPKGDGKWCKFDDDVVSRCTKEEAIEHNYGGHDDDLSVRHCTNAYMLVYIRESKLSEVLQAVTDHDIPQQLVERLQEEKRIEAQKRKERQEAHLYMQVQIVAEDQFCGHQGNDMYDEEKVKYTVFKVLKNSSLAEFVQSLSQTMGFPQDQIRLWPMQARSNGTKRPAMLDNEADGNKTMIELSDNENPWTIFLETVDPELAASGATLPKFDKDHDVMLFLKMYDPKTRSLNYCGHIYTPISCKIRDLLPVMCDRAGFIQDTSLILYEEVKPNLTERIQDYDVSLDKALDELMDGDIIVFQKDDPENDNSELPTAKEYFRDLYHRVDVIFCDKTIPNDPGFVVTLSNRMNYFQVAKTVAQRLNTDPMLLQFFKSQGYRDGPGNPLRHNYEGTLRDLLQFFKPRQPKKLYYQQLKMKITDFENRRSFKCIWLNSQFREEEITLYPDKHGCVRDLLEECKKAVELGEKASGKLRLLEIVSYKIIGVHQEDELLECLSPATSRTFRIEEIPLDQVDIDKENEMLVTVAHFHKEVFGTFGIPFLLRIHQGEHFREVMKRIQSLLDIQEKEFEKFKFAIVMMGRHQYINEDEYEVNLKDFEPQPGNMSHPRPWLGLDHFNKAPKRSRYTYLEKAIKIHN

Cl.O=C(CCl)N1CCc2ncncc2C1
inactive: USP42 0.0472 | USP46 -0.292 | USP47 -0.409 | USP48 -0.0378 | USP5 -0.0354 | USP54 0.253 | USP7 -0.411 | USP8 -0.218
